Screens from PubChem.
mut p53 SMM – mutant p53 (human) binding; small molecule microarray binding, anti-GST fluorescence; calls only; hit rate 0.4% among 17,000;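 active means compounds whose four printed spots each glow above background more than chance allows, each with a p-value under 7%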
c-Myc SMM – binders of human c-Myc; hit rate 1.5% among 17,000; calls only; AID 624141; small molecule microarray, His-c-Myc binding, anti-His fluorescence;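 active means spot fluorescence over background with P-value below 7% in all four replicate spots, showing protein binding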;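 further: score is binary with 100 for all four spots passing and 0 otherwise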
NFkB SMM – NF-kappa-B p105 (human) binding; AID 624139; Small molecule microarray, anti-His fluorescence binding; hit rate 1.3% among 17,000; P19838; calls only;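 active means spot fluorescence over background significantly raised, with a chance value under 7% in all four replicate spots of the compound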;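 further: probe protein is his-tagged human p50 processed subunit at 1 µg/ml; raw spot fluorescence signals with no normalization applied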
STAT3 SMM – binds human STAT3 on microarray; hit rate 0.2% among 17,000; calls only; AID 624138; Small molecule microarray, His-STAT3 binding, anti-His fluorescence;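 active means compounds whose four printed spots each show fluorescence over background unusually high for their array block, chance value under 7%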
An asterisk follows results filed as active; i = inactive; + = active, no number. This is a sample that favours compounds with a hit; in the whole collection about 2.4% have one here.

SMILES	mut p53 SMM	c-Myc SMM	NFkB SMM	STAT3 SMM
CC(C)[C@H]1C(=O)N2CCC[C@H]2[C@]2(O)O[C@](NC(=O)[C@@H]3C=C4c5cccc6[nH]cc(c56)C[C@H]4N(C)C3)(C(C)C)C(=O)N12	i	i	i	i
c1ccc(CC(c2ccccc2)N2CCCCC2)cc1 (stereo unspecified)	i	i	i	i
CC(CO)NC(=O)C1C=C2c3cccc4[nH]cc(c34)CC2N(C)C1 (stereo unspecified)	i	+	i	i
Cc1cc(SCc2sc(-c3ccc(C(F)(F)F)c(F)c3)nc2C)ccc1OCC(=O)O	i	+	i	i
